In PubChem BioAssay (NCATS):
Inconclusive results are not listed. Active and inactive are the calls of the source. Calls follow the shape of the dose curve; as a rule, active = well fitted inhibition curve with a large enough effect; inconclusive = small, poorly fitted or top-dose-only effect; inactive = no such curve, though single readings can be large or run the other way. Where a SMILES comes first, the peptide text is derived from it. [ ]: non-standard residue; d: D form. PhLac = O=C(O)[CH](O)Cc1ccccc1; NMeV = CN[CH](C(=O)O)C(C)C

system: Zika virus NS2B-NS3 protease (linked construct); assay: Primary screen NINDS Rhodamine qHTS for Zika virus inhibitors (AID 1347160); conditions: purified NS2B-NS3 protease, Rhodamine110 substrate fluorescence; series mostly up to 57.1 µM; activity change, negative = inhibition: at the top concentration; also: nearly all actives have a fitted effect of over 55% in size
Procedure, shortened: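 Each compound, titrated, sat 15 min with 25 nM linked protease before 1.5 microM Rhodamine110 substrate went in. Fluorescence gain over the next 15 min, in pH 8.0 Tris with Tween 20, gave Hill-fitted curves.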
% is scaled to controls: 0 for no effect and ±100 for the full control effect; potency is read from the fitted curve at half-maximal effect.

SMILES | activity change, negative = inhibition | Potency | outcome
O=C(O)C[C@H]1CCC(=O)[C@@H]1C/C=C\CCOC1OC(CO)C(O)C(O)C1O (some centres undefined) | -2.13% [at 33.1 µM] (inactive) | – | –
CC(C)C(C(=O)N1CCCC1C(=O)O)N(C)C(=O)C(O)Cc1ccccc1 (centres undefined) (H-[PhLac]-[NMeV]-Pro-OH; configuration not given here) | 22% [at 33.1 µM] (inactive) | – | –
C=C1CCC2C(C)(COC3OC(COC(=O)CC(=O)O)C(O)C(O)C3O)CCCC2(C)C1CCC1=CCOC1=O (centres undefined) | -4.11% [at 33.1 µM] (inactive) | – | –
CC1(C)CC2C(C1)C1(C)CCC13OC3(CO)C2O (centres undefined) | -9.38% (inactive) | – | –
C/C=C/C=C/C(CC(=O)O)Nc1ccc(C=O)cc1 (centres undefined) | – | 49.3 µM (active) | –
COc1ccccc1[C@@H]1C2=C(CC(C)(C)CC2=O)Nc2n[nH]c(C(F)(F)F)c21 | -20.9% (inactive) | – | –
CC1(C)CC(=O)N(CCCCN2CCN(c3ncccn3)CC2)C(=O)C1 | 16.4% (inactive) | – | –
CC1=C2C(=O)O[C@@H](c3ccoc3)[C@]2(C)CCC1 | – | inactive | –
CC1C(=O)CC2C3C(O)CC(C(=O)O)C12CC3(C)C (centres undefined) | 19.7% (inactive) | – | –
O=S(=O)(NC1CCNCC1)c1cc(S(=O)(=O)c2ccccc2)ccc1C(F)(F)F | 46.7% (inactive) | – | –
CC1CCC2(O1)C(C)(C)CC(O[C@@H]1O[C@H](CO[C@@H]3OC[C@](O)(CO)[C@H]3O)[C@@H](O)[C@H](O)[C@H]1O)CC2(C)O (some centres undefined) | -26.5% [at 33.1 µM] (inactive) | – | –
CC(C)CC(=O)OC[C@H]1O[C@@](COC(=O)CC(C)C)(O[C@H]2O[C@H](CO)[C@@H](O)[C@H](O)[C@H]2OC(=O)CC(C)C)[C@@H](OC(=O)CC(C)C)[C@@H]1O | – | – | inactive [at 15.1 µM]
NS(=O)(=O)NCCNc1nonc1C(=Nc1ccc(F)c(Br)c1)NO | – | inactive | –
CCn1nnnc1NCc1ccc(C(C)C)cc1 | 5.97% (inactive) | – | –
CC1(C)C(=O)C(C)(C)c2cc(C(=O)Nc3ccc(C(=O)O)cc3)ccc21 | -4.75% (inactive) | – | –
CC1CCC2C(C)(C)C(O)CCC2(C)C12Cc1c(O)cc3c(c1O2)CN=C3N (centres undefined) | -10.7% [at 33.1 µM] (inactive) | – | –
CN1C(=O)c2ccccc2NC(=O)[C@]12O[C@@H]2c1cccc(O)c1 | -12% (inactive) | – | –
CC(=O)c1cnc2ccc(-c3cc(Cl)c(O)c(Cl)c3)nc2c1NC1CCC(CN(C)C)CC1 (centres undefined) | – | – | inactive; activator [at 10.7 µM]
C=C1CCC2[C@@](C)(C=O)CCC[C@]2(C)[C@H]1CC/C(C)=C/CO (some centres undefined) | -5.18% (inactive) | – | –
